# Vif-APOBEC3G blk = qHTS for Inhibitors of Vif-A3G Interactions: qHTS. Potency, µM (top dose mostly 46.1 µM), without a hit: at the top dose activity, negative = active, hits mostly inhibitors. 0.076% of 410,000 active. AID 602310, 2012. HeLa A3G-eYFP + Vif (tagged APOBEC3G with the HIV-1 protein that degrades it), YFP fluorescence, overnight; also: potency is read from the fitted curve at half-maximal effect; % is scaled to controls: 0 for no effect and ±100 for the full control effect; nearly all actives have a fitted effect of over 60% in size
# Target sequence (Q9HC16 whole entry, looked up): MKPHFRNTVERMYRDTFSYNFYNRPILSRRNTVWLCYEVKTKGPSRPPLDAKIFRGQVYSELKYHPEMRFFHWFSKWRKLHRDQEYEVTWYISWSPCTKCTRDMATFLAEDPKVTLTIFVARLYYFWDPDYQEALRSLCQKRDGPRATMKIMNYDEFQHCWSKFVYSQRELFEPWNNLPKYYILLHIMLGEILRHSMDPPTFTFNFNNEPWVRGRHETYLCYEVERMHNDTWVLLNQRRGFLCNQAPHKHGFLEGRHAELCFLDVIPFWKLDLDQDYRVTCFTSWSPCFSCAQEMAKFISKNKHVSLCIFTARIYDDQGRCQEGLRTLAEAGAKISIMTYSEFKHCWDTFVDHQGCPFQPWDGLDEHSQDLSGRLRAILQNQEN
#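 Read-out is eYFP fluorescence (Ex 488/Em 500-530) from Vif-expressing HeLa A3G-eYFP cells; more signal means A3G escaped Vif-mediated degradation. Cells plated overnight, compound pinned in, incubated overnight at 37 deg C.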
# Giardia kill = Small Molecules that selectively kill Giardia lamblia: qHTS | 0.15% of 340,000 active | activity change, % at 7.66 µM, hits read low | Giardia lamblia trophozoite viability; in the data active = activity change below about -80%; inconclusive = between about -30% and that limit;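 also: parasites exposed to compound for two days anaerobically before the ATP read; % is scaled to controls: 0 for no effect and ±100 for the full control effect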
#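 Giardia trophozoites, 100 cells per well, were exposed to compounds for 48 hrs at 37 deg C under anaerobic conditions; viability was then read as ATP content by bioluminescence after 15-30 min at room temperature.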
# SW480 rerep = A quantitative high throughput screen for small molecules that induce DNA re-replication in SW480 colon adenocarcinoma cells; SW480 DNA re-replication, Hoechst DNA content imaging, 48 h; AID 624297, 2012; Potency, µM (highest dose often 46.1 µM), inactives show top-dose re-replication activation, usual class: activators; 1.8% of 340,000 active; also: potency is read from the fitted curve at half-maximal effect; % of control where 0% means no effect; nearly all actives have a fitted effect of over 55% in size
#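 DNA re-replication was detected as more nuclei of elevated Hoechst intensity after 48 hr exposure to compound (23 nL pinned per well of 250 cells).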
# MCF10A rerep = A quantitative high throughput screen for small molecules that induce DNA re-replication in MCF 10a normal breast cells | MCF 10A DNA re-replication, Hoechst nuclear intensity, 48 h | Potency, µM (titrated, usually from 46.1 µM), inactives show at the top dose activity, positive = re-replication, hits mostly activators | 2.9% of 350,000 active | AID 624296, 2012; also: potency is read from the fitted curve at half-maximal effect; % of control where 0% means no effect; nearly all actives have a fitted effect of over 50% in size
# Vif-APOBEC3F blk = qHTS for Inhibitors of Vif-A3F Interactions: qHTS. Potency, µM (top dose mostly 46.1 µM), without a hit: at the highest dose activity, negative = active. HeLa A3F-eYFP + Vif (tagged APOBEC3F with the HIV-1 protein that degrades it), YFP fluorescence increase. 0.2% of 390,000 active; also: potency is read from the fitted curve at half-maximal effect; % of control where 0% means no effect; nearly all actives have a fitted effect of over 65% in size
#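 HeLa cells stably expressing Vif plus C-terminally eYFP-tagged A3F were seeded, incubated overnight at 37 deg C, dosed with compound, incubated overnight again at 37 deg C. Yellow fluorescence (Ex 488/Em 500-530) reported blocked Vif-mediated A3F-eYFP degradation.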
# IL-1B inflam inh = qHTS for Inhibitors of Inflammasome Signaling: IL-1-beta AlphaLISA Primary Screen; THP-1 LPS/ATP IL-1B secretion, AlphaLISA, 16 h; hits give low values; activity change, % at 57.5 µM; 4.7% of 360,000 active; AID 743279, 2014; in the data active = activity change below about -50%; inconclusive = mostly about -30% to -49%; also: % is scaled to controls: 0 for no effect and ±100 for the full control effect
#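 Secreted IL-1B measured by AlphaLISA bead assay after 16 h compound exposure of THP-1 cells; compounds (final up to 57.5 uM) added 1 h before LPS (250 ng/mL) and ATP (1.25 mM) stimulation; lower signal means less secretion.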
# Numbers without * were called inactive; ? = inconclusive; . = no result given; [ ] = dose if it differs, or a comment. Compounds with a hit are over-represented: about 6.9% of the library has one in this group of screens. Unless noted, calls follow the shape of the dose curve; as a rule, active = well fitted curve in the direction sought with a large enough effect; inconclusive = small, poorly fitted or top-dose-only effect, or another doubt; inactive = no such curve, though single readings can be large; an effect the other way counts as inactive or inconclusive.
SMILES,Vif-APOBEC3G blk,Giardia kill,SW480 rerep,MCF10A rerep,Vif-APOBEC3F blk,IL-1B inflam inh
Cc1ccc(C(C)C)c(OCc2nn(CC(=O)c3ccc(OC(F)F)cc3)c3[n+]2CCCCC3)c1,2.5%,-2.8,-5.6%,47.4%,-5.3%,-107.4*
CC(=O)NCCCS(=O)(=O)O,.,.,-2.0%,9.7%,.,.
Cc1ccc2c(c1)ncc[n+]2CC(=O)c1ccc(Cl)cc1Cl,-8.1%,.,.,.,.,.
COc1ccc(C2=C(N3CCN(c4cccc(C)c4C)CC3)c3ccccc3C2=O)cc1,0.0%,.,.,.,0.3%,.
O=C(Nc1nccs1)c1ccc(Br)cc1,-8.3%,-5.6,14.6µM*,-2.4%,7.0%,11.5
CC(C)(C)OC(=O)C[C@H]1C/C=C\C[C@H](CC(=O)N[C@H](CO)Cc2ccccc2)C(=O)N[C@H](Cc2ccccc2)COC1=O,-7.6%,-4.5,?,-0.2%,4.4%,-57.9*
COc1ccccc1NC(=O)CN1CCN(CC(=O)Nc2ccc(Cl)c(C(F)(F)F)c2)CC1,-21.8%,5.3,0.9%,?,0.8%,-79.8*
CCN(CC)CCNC(=O)c1ccc2c(=O)n3nc(Nc4ccccc4)sc3nc2c1,-0.9%,.,.,.,0.1%,.
Cc1nn(CCCC(=O)Nc2cc(Oc3ccccc3)cc([N+](=O)[O-])c2)c(C)c1[N+](=O)[O-],1.7%,-12.3,2.7%,?,-5.3%,-50.2*
CC(C)Nc1nc(SC(C)C(=O)Nc2ccccc2)nc(N(C)C)n1 (centres undefined),-4.9%,-14.0,2.6%,10.9%,-3.8%,-86.7*
CCOc1cc(-c2nccc3cc(OC)c(OC)cc23)cc(OCC)c1OCC,-3.6%,13.0,-3.4%,13.6%,-1.1%,-71.9*
Cc1c(C(=O)C(=O)N2CCN(C)CC2)c2ccccc2n1C,-2.3%,1.2,-6.2%,1.1%,4.8%,27.5
COc1cn(-c2ccccc2)nc1C(=O)Nc1ccccc1,0.1%,8.2,0.3%,7.7%,5.9%,-54.9*
CCn1c(SCC(=O)Nc2nc(-c3ccccc3)cs2)nnc1-c1ccccc1,-0.4%,0.9,-16.4%,2.8%,-2.9%,-62.7*
COc1cccc2oc3cc(C#Cc4ccccn4)ccc3c(=O)c12,0.9%,-8.8,-18.6%,7.3%,10.1%,-55.0*
O=C(Nc1ccc(Br)cc1)c1cccc(-n2cnnn2)c1,5.2%,-2.6,1.7%,?,2.9%,-7.8
COc1ccccc1C/C(N)=N/OC(=O)c1cccs1,-16.8%,-17.6,4.0%,-1.6%,-1.1%,9.2
Cc1cccc(C(=O)Nc2ccc(C(=O)OCc3cc(=O)n4c(C)csc4n3)cc2)c1,3.8%,.,.,.,3.1%,.
COc1ccccc1C1NC(=O)NC(C)=C1C(=O)OCc1ccccc1 (centres undefined),-2.3%,24.1,53.7%,5.5%,3.2%,-16.5
CC(C)[C@H](NC(=O)N1CCn2c1nc1ccccc12)C(=O)NCc1ccc(F)cc1,0.4%,-5.3,?,-2.7%,-1.9%,-94.0*
COC(=O)c1cc2c(n1S(=O)(=O)c1ccc(C)cc1)C(=O)C(=O)c1[nH]cc(C(=O)OCc3ccccc3)c1-2,-10.2%,10.1,?,7.5%,8.7%,-84.9*
O=C1c2cc([N+](=O)[O-])ccc2-c2cc(Br)c(N=C(NO)C(F)(F)F)cc21,-8.3%,-9.2,?,18.8%,5.0%,-100.9*
CC(=O)c1ccc(N2CCN(c3ncnc4onc(-c5ccc(Cl)cc5)c34)CC2)cc1,-2.1%,.,.,.,-7.4%,.
CCOc1ccc(C2NC(=O)NC(C)=C2C(=O)OCc2ccccc2)cc1 (centres undefined),?,9.5,?,20.6µM*,?,?
CC(C)(C)c1ccc(S(=O)(=O)NCc2ccc3c(c2)CCN3C(=O)c2ccccc2)cc1,9.8%,.,.,.,0.5%,.
SMILES,Vif-APOBEC3G blk,Giardia kill,SW480 rerep,MCF10A rerep,Vif-APOBEC3F blk,IL-1B inflam inh
CC1(C)C(/C=C/C=C/C=C/C=C2\N(CCCCS(=O)(=O)O)c3ccc4ccccc4c3C2(C)C)=[N+](CCCCS(=O)(=O)[O-])c2ccc3ccccc3c21,1.7%,-2.0,-55.9%,-74.5%,-1.2%,-76.7*
Cc1ccc(S(=O)(=O)Nc2ccc(-c3csc(-c4ccccc4)n3)cc2)cc1,-16.4%,-4.1,?,11.6µM*,3.4%,-97.2*
CCN(CC)CCCNC(=O)c1[nH]c2ccccc2c1Sc1ccc(Cl)cc1,-10.2%,9.9,25.1%,?,-8.2%,-76.1*
Cc1cccc(N2CCN(c3ncnc4c3nc3n4CCCCC3)CC2C)c1 (centres undefined),-18.6%,.,.,.,2.3%,.
N=c1c(C(=O)NCC2CCCO2)cc2c(=O)n3ccccc3nc2n1Cc1ccc(F)cc1 (centres undefined),-0.2%,-5.9,18.4µM*,9.2µM*,-7.6%,-19.9
CC(=O)c1sc2nc(-c3ccc(C)cc3)c3c(c2c1N)CCCC3,-0.3%,2.9,2.91µM*,2.31µM*,?,-13.9
COc1cc2nc(N(C)CCCNC(=O)[C@@H]3CCCO3)nc(N)c2cc1OC,.,.,-6.6%[20.6 µM],3.9%[20.6 µM],.,.
COc1ccc(N2CCN(C(c3cccc(OC)c3OC)c3nnnn3C3CCCC3)CC2)cc1 (centres undefined),-11.5%,7.9,13µM*,?,-17.6%,?
O=C(CCCCn1c(=O)c2ccccc2n(Cc2ccccc2F)c1=O)NCc1ccc2c(c1)OCO2,-0.9%,.,.,.,-9.0%,.
CCOC(=O)Cn1c(COc2ccccc2OC)[n+](C)c2ccccc21,-1.1%,-17.3,?,-0.4%,3.6%,22.8
COc1ccc(C2CC(=O)Oc3c(C(CCN4CCCC(C)C4)c4cc(OC)c(OC)c(OC)c4)c(OC)cc(OC)c32)cc1 (centres undefined),2.8%,-5.0,.,.,.,.
O=C(NCc1ccncc1)C1CCN(S(=O)(=O)Cc2ccccc2)CC1,-1.7%,41.2,?,-25.5%,-4.5%,-63.5*
CCOC(=O)N1CCN(c2c(N3CCN(c4ccc(F)cc4)CC3)c(=O)c2=O)CC1,1.0%,5.8,-12.4%,-0.8%,7.6%,-0.8
Cc1oc2c(c1C(=O)NCc1cccnc1)C(=O)c1ccccc1C2=O,-19.1%,-85.6*,18.7%,?,-7.8%,-80.6*
Cc1cc(F)ccc1NC(=O)CCS(=O)(=O)c1cccc2nsnc12,-4.3%,.,.,.,-14.4%,.
COc1ccc(NC(=O)Cn2cc(C(=O)C3CCCCC3)c3ccccc32)cc1,-2.5%,.,.,.,1.7%,.
